A selection: hits, their analogues and other compounds. The true share with any hit is near 8.7%.
Pf growth 96h: Primary qHTS for delayed death inhibitors of the malarial parasite plastid, 96 hour incubation | hit rate 6.9% among 320,000 | AID 504834, 2011 | P. falciparum luciferase reporter growth, 96 h | Potency, µM (highest dose often 28.7 µM), inactives show at the highest dose activity change, negative = inhibition, actives largely listed as inhibitors
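Two parasite generations (96 h, 37 C, 5% CO2) of compound exposure in infected erythrocytes (0.05% parasitemia, 2% hematocrit). Luciferase-reporter P. falciparum; decreased luminescence indicates inhibited growth, aimed at apicoplast-acting delayed death.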
Vaccinia Venus: qHTS for Stage-Specific Inhibitors of Vaccinia Orthopoxvirus: Venus Reporter Primary qHTS. Vaccinia virus Venus reporter expression, fluorescence. Potency, µM (doses to about 36.5 µM), for the others: at the top dose activity change, negative = inhibition, usual class: inhibitors. hit rate 0.46% among 330,000; calls by dose curve; tested in A549 cells; further: nearly all actives have a fitted effect of over 30% in size
Pf growth 48h: Primary qHTS for delayed death inhibitors of the malarial parasite plastid, 48 hour incubation | AID 504832, 2011 | P. falciparum luciferase growth in erythrocytes, 48 h | hit rate 5.9% among 310,000 | Potency, µM (series often up to 28.7 µM), for the others: top-dose activity change, negative = inhibition, actives largely listed as inhibitors
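First compound was added to culture medium, then infected red cells at 0.1% parasitemia and 2% hematocrit (final). After incubation at 37 C under 5% CO2, luciferase detection reagent was dispensed and light output recorded.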
VACV mCherry inh: qHTS for Stage-Specific Inhibitors of Vaccinia Orthopoxvirus: mCherry Reporter Primary qHTS | Vaccinia virus mCherry reporter infection, fluorescence | Potency, µM (titrated, usually from 36.5 µM), without a hit: top-dose activity change, negative = inhibition, usual class: inhibitors | hit rate 0.63% among 310,000 | AID 720579, 2013; calls by dose curve; tested in A549 cells; further: nearly all actives have a fitted effect of over 35% in size
AMA1-RON2 inh: qHTS for Inhibitors of AMA1-RON; Towards Development of Antimalarial Drug Lead: Primary Screen. AlphaScreen AMA1-biotinylated RON2 peptide binding. Potency, µM (highest dose often 58.2 µM), inactives show at the top dose activity change, negative = inhibition, usual class: inhibitors. hit rate 0.2% among 360,000. AID 720542, 2013;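 further: 0% = vehicle wells and -100% = peptide control; nearly all actives have a fitted effect of over 45% in size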
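AMA1 (3D7) with his tag at 25 nM final met compounds first, then biotinylated RON2 peptide at 25 nM; detection used donor plus acceptor beads, 10 µg/mL apiece, read by AlphaScreen after 30 min at room temperature.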
* hit, by the source's call; i = inactive; ? = inconclusive; · = no result shown; [ ] = remark or other dose. Unless noted, the call rests on the fitted dose curve; in most records, active means well fitted curve in the direction sought with a large enough effect; inconclusive means small, poorly fitted or top-dose-only effect, or another doubt; inactive means no such curve, though single readings can be large; an effect the other way counts as inactive or inconclusive. Unless noted, on the % scale 0 is the no-effect control and ±100 the full control effect; potency means the concentration at half of the fitted maximal effect.

SMILES	Pf growth 96h	Vaccinia Venus	Pf growth 48h	VACV mCherry inh	AMA1-RON2 inh
Cc1sc2nc(CN3CCCCC3)nc(N3CCN(C(=O)c4ccco4)CC3)c2c1C	?	10.2%	7.38µM*	-7.3%	5.9%
O=C(C1CC(c2ccc(F)cc2)=NO1)N1CCCc2ccccc21 (stereo not drawn)	2.08µM*	-19.8%	20.1%	-18.1%	0.8%
CCOC(=O)COc1ccc2c(c1)C(=O)CC(C)(c1cccnc1)O2 (stereo not drawn)	2.08µM*	·	51.5%	·	-3.9%
O=C(Nc1cccc(-c2cn3ccccc3n2)c1)c1ccccc1	53.1%	-12.2%	?	-11.2%	-24.3%
CC(=O)Nc1ccc(S(=O)(=O)N2CCN(c3nc(NC4CCCC4)c4ccccc4n3)CC2)cc1	?	?	2.08µM*	?	-5.5%
Cc1ccc(NC(=O)CSc2nnc(CCCCCNC(=O)OC(C)(C)C)o2)c(C)c1	13.1µM*	·	-13.5%	·	6.9%
CCSC1=NC2(CCN(C(=O)NC3CCCCC3)CC2)N=C1c1ccc(C)c(C)c1	·	-9.5%	·	-9.4%	·
O=S1(=O)c2ccccc2N(Cc2cccc(C(F)(F)F)c2)c2ccccc21	·	-10.3%	·	-14.9%	·
O=C(NC1CC1)C1=C[C@@H](c2csc3ccccc23)C[C@@H](OCCCCO)O1	13.1µM*	-17.5%	10.4µM*	-5.7%	-1.1%
O=C(CN(c1cccc(Cl)c1)S(=O)(=O)c1ccc(Cl)cc1)NCc1ccccn1	?	-25.9%	?	-11.9%	36.6%
O=C(c1cccs1)N1CCN(S(=O)(=O)c2ccc(F)cc2)CC1	0.465µM*	-0.6%	-3.4%	i	1.4%
Nc1c(S(=O)(=O)c2ccccc2)c2nc3ccccc3nc2n1CCN1CCOCC1	?	·	?	·	9.3%
CC(=O)OC1C(O)C(C)OC(OC2C(OC(=O)C3CCC4C(C3)OC3(CC(OC(=O)/C=C/c5ccccc5)C(C)CO3)C43CO3)OC(C)C(O)C2OC(C)=O)C1O (stereo not drawn)	·	0.316µM*	·	?	13.3%
Fc1ccc(-c2cn3cc(Cc4ccc(Cl)cc4)sc3n2)cc1	·	-1.3%	·	-7.1%	·
CCN1c2ccccc2-c2nc3ccccc3n2C1c1cccnc1 (stereo not drawn)	-2.1%[5.75 µM]	-4.3%	9.28µM*	-10.1%	-2.2%
CCOC(=O)N1CCN(C(=O)Nc2sc3nc4n(c(=O)c3c2C)CCC(C)CC4)CC1 (stereo not drawn)	13.1µM*	0.0%	11.7µM*	-6.1%	-8.6%
CCC1CN(CCNC(=O)c2scc3c2OCCO3)Cc2cc(OC)ccc2O1 (stereo not drawn)	·	-1.5%	·	-10.5%	·
CCC(CC)C(=O)N1c2ccccc2C(C)(c2ccccc2)CC1(C)C (stereo not drawn)	·	-8.5%	·	-10.1%	·
COc1ccc(-n2nnnc2SCC(=O)Nc2cc(OC)c([N+](=O)[O-])cc2C)cc1	2.94µM*	·	?	·	4.4%
COc1cccc(C(=O)NCC2Cc3cccc(-c4ncccn4)c3O2)c1OC (stereo not drawn)	·	-1.4%	·	-10.7%	·
Cn1c(=O)c2c(-c3ccc(Br)cc3)n(Cc3ccc(F)cc3)cc2n(C)c1=O	·	-7.2%	·	-7.9%	·
OC(c1ccccc1)(c1ccc(F)cc1)C(c1ccccc1)N1CCOCC1 (stereo not drawn)	6.57µM*	-15.0%	37.8%	·	-1.8%
CSCCC(NS(=O)(=O)c1ccc2c(c1)oc(=O)n2C)C(=O)NCCc1ccc(C)cc1 (stereo not drawn)	·	-7.9%	·	-12.9%	·
COc1ccc(CCN(C)C(=O)COc2ccc(N(C)S(=O)(=O)c3ccc(C)cc3)cc2)cc1OC	10.4µM*	-15.4%	9.28µM*	-26.8%	9.6%
O=S(=O)(O)c1ccc(O)c2cc(Nc3ccccc3)ccc12	·	8.7%	·	-8.7%	3.16µM*
SMILES	Pf growth 96h	Vaccinia Venus	Pf growth 48h	VACV mCherry inh	AMA1-RON2 inh
Cc1ccc(-c2c3c(=O)n(C)c(=O)n(C)c3c3cnc4ccccc4n23)cc1	·	-8.4%[7.34 µM]	·	-17.0%[7.34 µM]	·
O=C(COc1ccc(C(=S)N2CCCC2)cc1)Nc1ccc(F)cc1	10.4µM*	-21.7%	-21.8%	-28.2%	-11.9%
Cc1cc(C)c(S(=O)(=O)/N=C2/C=C(SCC(=O)O)C(=O)c3ccccc32)cc1C	9.6%	9.6%	11.7µM*	-13.4%	-14.9%
Cc1nc(-c2ccc(Cl)cc2)sc1CCNC(=O)c1cccs1	·	11.8%	·	-1.5%	·
CCc1nn(CC(=O)NCc2ccccc2)c(=O)c2cccn12	·	-8.4%	·	-11.0%	·
CCN(c1ccccc1)c1nnc(NC(=O)Nc2cccc(Cl)c2C)s1	·	-19.1%	·	-21.6%	·
O=C(COC(=O)[C@H](Cc1ccccc1)NC(=O)c1cccs1)NC1CCCCC1	60.0%	-7.6%	20.4%	-7.6%	-6.2%
O=C(Cn1c(=O)oc2cc(S(=O)(=O)N3CCCCCC3)ccc21)NC1CCCCCCC1	11.7µM*	-9.6%	·	i	-6.4%
CN(c1ccccc1C(=O)N1CCN(c2ccccc2F)CC1)S(=O)(=O)c1ccccc1	10.4µM*	-15.7%	-28.6%	-6.4%	1.4%
N/C(Cc1ccc(Cl)cc1)=N\OC(=O)C1CCCCC1	42.8%	-5.3%	5.86µM*	-15.5%	-7.1%
COc1ccc(CCN(C)C(=O)CSc2nnnn2C)cc1OC	10.4µM*	-2.7%	27.3%	i	0.9%
CC(=O)c1ccccc1NC(=O)COc1ccc(N(C)S(=O)(=O)c2ccc(C)c(C)c2)cc1	11.7µM*	·	10.4µM*	·	4.3%
O=C(CCNS(=O)(=O)c1ccc2c(c1)CCN2C(=O)C1CC1)Nc1ccc(OC(F)(F)F)cc1	·	-5.4%	·	-19.6%	·
O=C(C1CCN(c2nc3ccccc3[nH]2)CC1)N1CCN(c2ccccc2)CC1	·	-4.2%	·	-17.9%	·
CCn1nc(C)c(CN2CCN(Cc3cccc(OC)c3)C(CCO)C2)c1C (stereo not drawn)	11.7µM*	-10.3%	-2.5%	i	-14.3%
COc1cccc(/C=c2/[nH]c(=O)/c(=C\c3cccc(OC)c3OC)[nH]c2=O)c1OC	·	-18.5%	·	-6.9%	·
CC1CCCN(S(=O)(=O)c2ccc(NC(=O)C3CCN(C(=O)C(C)(C)C)CC3)cc2)C1 (stereo not drawn)	6.57µM*	·	5.22µM*	·	-8.0%
CC(C)c1ccc(NC(=O)CSc2nc(=O)n(Cc3cccnc3)c3c2CCC3)cc1	·	-19.9%	·	-23.7%	·
O=S(=O)(c1ccccc1Cl)N1CCN(c2nc(-c3ccccc3)nc3ccccc23)CC1	·	-10.4%	·	1.4%	·
